# Reference: PubChem BioAssay (NCATS)
# Where “and” joins values, the source holds several entries; their conditions need not be identical. Equal values may be shown once. Inconclusive results are not listed. A call without a number means that no potency is given here. Calls of active or inactive are those of the source. Unless noted, calls come from the whole dose curve; as a rule, active = well fitted curve in the direction sought with a large enough effect; inconclusive = small, poorly fitted or top-dose-only effect, or another doubt; inactive = no such curve, though single readings can be large; an effect the other way counts as inactive or inconclusive.
# Experiments:
# [1] = Primary qHTS for inhibitors of nuclear receptor binding SET domain protein 2 (NSD2) in an isogenic RCH-ACV NSD2 p.E1099K mutant (9B) (AID 1645876); note: nearly all actives have a fitted effect of over 70% in size; note: potency is the fitted concentration of half-maximal effect
# [2] = Primary qHTS for inhibitors of nuclear receptor binding SET domain protein 2 (NSD2) in an RCH-ACV wild type WT cells (2C) (AID 1645877); note: nearly all actives have a fitted effect of over 70% in size; note: potency is the fitted concentration of half-maximal effect
# [3] = biological target: Rap guanine nucleotide exchange factor 3 (Homo sapiens) (UniProt O95398); test: Confirmatory qHTS for antagonist of cAMP-regulated guanine nucleotide exchange factor 3 (EPAC1) (AID 1645880); note: nearly all actives have a fitted effect of over 55% in size; note: potency is the fitted concentration of half-maximal effect
# Rap guanine nucleotide exchange factor 3 (Homo sapiens), sequence (O95398 whole entry, looked up): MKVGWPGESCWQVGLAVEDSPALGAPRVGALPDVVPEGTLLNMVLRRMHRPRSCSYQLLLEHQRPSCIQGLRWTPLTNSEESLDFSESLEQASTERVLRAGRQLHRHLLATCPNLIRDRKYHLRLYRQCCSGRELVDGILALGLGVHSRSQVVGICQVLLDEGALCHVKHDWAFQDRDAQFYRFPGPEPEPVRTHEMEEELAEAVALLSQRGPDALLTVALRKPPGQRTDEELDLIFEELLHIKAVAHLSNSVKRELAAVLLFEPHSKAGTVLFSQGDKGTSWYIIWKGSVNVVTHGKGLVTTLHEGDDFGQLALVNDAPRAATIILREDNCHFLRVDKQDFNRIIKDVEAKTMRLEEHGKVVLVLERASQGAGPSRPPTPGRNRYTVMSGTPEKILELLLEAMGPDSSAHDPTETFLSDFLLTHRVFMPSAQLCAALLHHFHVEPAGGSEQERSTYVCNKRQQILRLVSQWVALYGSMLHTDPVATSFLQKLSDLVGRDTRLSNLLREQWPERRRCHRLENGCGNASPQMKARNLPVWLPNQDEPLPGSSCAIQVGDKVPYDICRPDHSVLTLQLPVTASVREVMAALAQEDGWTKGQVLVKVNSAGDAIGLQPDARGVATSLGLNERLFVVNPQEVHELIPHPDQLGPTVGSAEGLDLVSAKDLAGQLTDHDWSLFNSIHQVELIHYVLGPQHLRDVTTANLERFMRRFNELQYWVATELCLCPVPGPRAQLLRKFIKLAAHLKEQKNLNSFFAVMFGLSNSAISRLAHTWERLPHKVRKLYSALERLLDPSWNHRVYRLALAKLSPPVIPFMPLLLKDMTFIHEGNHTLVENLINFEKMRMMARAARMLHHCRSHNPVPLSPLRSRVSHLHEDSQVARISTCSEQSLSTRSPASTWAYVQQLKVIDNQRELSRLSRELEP
# In short: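 Nucleotide exchange uses 100 nM EPAC1, 250 nM RAP1B-BODIPY-GDP and 50 uM GDP, with compounds in a concentration-titration series. After 5 min at room temperature, fluorescence (480 nm ex/540 nm em) is read every 5 min for 30 min. Data are normalized to control ATA and DMSO.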
# [4] = biological target: Rap guanine nucleotide exchange factor 3 (Homo sapiens) (UniProt O95398); test: Confirmatory qHTS for agonist of cAMP-regulated guanine nucleotide exchange factor 3 (EPAC1) (AID 1645881);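 note: EPAC1 catalysed release of BODIPY-GDP from Rap1B seen as fluorescence loss; nearly all actives have a fitted effect of over 75% in size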
# [5] = biological target: Rap guanine nucleotide exchange factor 4 (Homo sapiens) (UniProt Q8WZA2); test: Confirmatory qHTS for agonist of cAMP-regulated guanine nucleotide exchange factor 4 (EPAC2) (AID 1645884);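 note: nucleotide exchange releases bodipy-GDP from Rap1 and this lowers its fluorescence; nearly all actives have a fitted effect of over 65% in size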
# Rap guanine nucleotide exchange factor 4 (Homo sapiens), sequence (Q8WZA2 whole entry, looked up): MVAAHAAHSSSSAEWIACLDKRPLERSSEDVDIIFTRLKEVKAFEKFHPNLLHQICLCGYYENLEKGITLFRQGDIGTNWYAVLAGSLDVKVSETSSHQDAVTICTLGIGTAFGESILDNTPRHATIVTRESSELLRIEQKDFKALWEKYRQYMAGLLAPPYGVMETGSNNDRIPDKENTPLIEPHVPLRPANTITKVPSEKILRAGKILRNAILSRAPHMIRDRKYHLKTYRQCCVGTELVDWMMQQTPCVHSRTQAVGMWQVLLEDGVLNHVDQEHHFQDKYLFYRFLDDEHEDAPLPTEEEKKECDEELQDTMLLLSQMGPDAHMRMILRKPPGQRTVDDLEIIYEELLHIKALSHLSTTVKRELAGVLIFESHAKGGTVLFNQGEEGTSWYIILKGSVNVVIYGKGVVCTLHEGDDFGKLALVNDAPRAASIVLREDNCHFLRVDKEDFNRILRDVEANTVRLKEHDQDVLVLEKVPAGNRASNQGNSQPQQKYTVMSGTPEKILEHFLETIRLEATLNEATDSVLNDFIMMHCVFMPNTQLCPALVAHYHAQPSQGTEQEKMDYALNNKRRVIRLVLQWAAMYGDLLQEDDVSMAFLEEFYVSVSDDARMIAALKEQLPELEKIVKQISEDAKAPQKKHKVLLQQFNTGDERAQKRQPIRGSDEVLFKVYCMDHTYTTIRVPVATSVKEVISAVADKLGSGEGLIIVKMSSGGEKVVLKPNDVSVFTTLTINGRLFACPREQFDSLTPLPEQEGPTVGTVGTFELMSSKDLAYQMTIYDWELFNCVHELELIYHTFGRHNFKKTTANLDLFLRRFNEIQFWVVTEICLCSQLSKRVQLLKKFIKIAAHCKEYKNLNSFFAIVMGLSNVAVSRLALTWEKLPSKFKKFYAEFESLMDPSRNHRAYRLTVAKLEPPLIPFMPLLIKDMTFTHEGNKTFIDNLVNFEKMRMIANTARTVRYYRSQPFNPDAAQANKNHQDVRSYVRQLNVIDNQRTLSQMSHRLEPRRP
# [6] = biological target: Rap guanine nucleotide exchange factor 4 (Homo sapiens) (UniProt Q8WZA2); test: Confirmatory qHTS for antagonist of cAMP-regulated guanine nucleotide exchange factor 4 (EPAC2) (AID 1645885); note: nearly all actives have a fitted effect of over 25% in size; note: potency is the fitted concentration of half-maximal effect
# [7] = biological target: Catechol O-methyltransferase (Homo sapiens) (UniProt P21964); test: Confirmatory Screen for Target Class Profiling of Small Molecule Inhibitors of Methyltransferases (AID 1745852; calls by dose curve); conditions: MTase-Glo luminescence, SAH detection, recombinant enzyme; measured here: COMT max response; stronger effect = lower value
# Catechol O-methyltransferase (Homo sapiens), sequence (P21964 whole entry, looked up): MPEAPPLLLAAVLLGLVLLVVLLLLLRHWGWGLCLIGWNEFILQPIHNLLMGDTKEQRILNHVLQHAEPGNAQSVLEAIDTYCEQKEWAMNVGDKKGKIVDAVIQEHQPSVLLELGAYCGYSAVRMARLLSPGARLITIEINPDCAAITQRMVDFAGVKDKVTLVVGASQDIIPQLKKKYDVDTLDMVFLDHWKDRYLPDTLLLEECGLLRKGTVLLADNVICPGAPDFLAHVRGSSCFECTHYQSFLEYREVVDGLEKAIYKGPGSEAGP
# [8] = biological target: Guanidinoacetate N-methyltransferase (Homo sapiens) (UniProt Q14353); test: as above; conditions: MTase-Glo luminescence, SAH detection, recombinant enzyme; activity change, negative = inhibition: at 57.3 µM (top of the series)
# [9] = biological target: Rap guanine nucleotide exchange factor 3 (Homo sapiens) (UniProt O95398); test: Counterscreen qHTS for antagonist of cAMP-regulated guanine nucleotide exchange factor 3 (EPAC1) (AID 1645888);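 note: fluorescence loss as bound BODIPY-GDP is released from Rap1B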
# In short: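 Rap1B–BODIPY-GDP (250 nM) with 50 uM GDP; compounds pin-transferred to 9.74 nM–152 uM final (activator) or from 7.32 nM upwards (inhibitor). Fluorescence Ex/Em 480/540 nm read at 5 and 30 min, then after adding cAMP or buffer, at room temperature.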
smiles,measurement,setting,value
Brc1c(Br)c(Br)c2n[nH]nc2c1Br,Potency,[1],inactive
same,Potency,[2],inactive
same,Potency,[3],55.9 µM (active)
same,Potency,[4],inactive
same,Potency,[5],inactive
same,Potency,[6],15.6 µM (active)
CC(C(=O)O)c1ccc(C(=O)c2ccccc2)s1 (centres undefined),Potency,[1],inactive
same,Potency,[2],inactive
O=C(O)Cc1ccc(-c2ccccc2)cc1,Potency,[2],inactive
CCCCCCCCCCCCCCCCCC(=O)O,Potency,[1],inactive
same,Potency,[2],inactive
Nc1ccc(C(=O)O)c(O)c1,Potency,[1],inactive
same,Potency,[2],inactive
CN[C@H](CC(C)C)C(=O)N[C@H]1C(=O)N[C@@H](CC(N)=O)C(=O)N[C@H]2C(=O)N[C@H]3C(=O)N[C@H](C(=O)N[C@H](C(=O)O)c4cc(O)cc(O)c4-c4cc3ccc4O)[C@H](O)c3ccc(c(Cl)c3)Oc3cc2cc(c3O[C@@H]2O[C@H](CO)[C@@H](O)[C@H](O)[C@H]2O[C@H]2C[C@](C)(N)[C@H](O)[C@H](C)O2)Oc2ccc(cc2Cl)[C@H]1O,Potency,[1],inactive
same,Potency,[2],inactive
COc1cc(/C=C/C(=O)N2CCN(CC(=O)N3CCCC3)CC2)cc(OC)c1OC,Potency,[1],inactive
same,Potency,[2],inactive
COc1cc(NC(C)CCCN)c2ncccc2c1 (centres undefined),Potency,[1],6.68 µM (active)
same,Potency,[2],5.31 µM (active)
CN(C)CCn1nnnc1SCC1=C(C(=O)O)N2C(=O)[C@@H](NC(=O)Cc3csc(N)n3)[C@H]2SC1,Potency,[1],inactive
same,Potency,[2],inactive
C[N+]1(C)[C@@H]2CC(OC(=O)[C@H](CO)c3ccccc3)C[C@H]1[C@@H]1O[C@@H]12 (some centres undefined),Potency,[1],inactive
same,Potency,[2],inactive
COc1cc(/C=C/C(=O)CC(=O)/C=C/c2ccc(O)c(OC)c2)ccc1O,Potency,[1],11.8 µM (active)
same,Potency,[2],8.33 µM (active)
same,activity,[7],-53.7%
same,"activity change, negative = inhibition",[8],-2.93%
O=Cc1ccc(O)c(O)c1O,Potency,[2],16.8 µM (active)
O=C1NC(=O)/C(=C/c2ccc(-c3ccc(F)cc3O)o2)S1,Potency,[1],14.8 µM (active)
same,Potency,[2],10.5 µM (active)
same,Potency,[3],55.9 µM (active)
same,Potency,[4],inactive
same,Potency,[5],inactive
same,Potency,[6],9.87 µM (active)
Nc1cc(-c2ccncc2)c[nH]c1=O,Potency,[1],inactive
same,Potency,[2],inactive
same,Potency,[3],inactive
same,Potency,[4],inactive
same,Potency,[5],inactive
same,Potency,[6],inactive
CCOC(=O)N1CCN(/[N+]([O-])=N/Oc2ccc([N+](=O)[O-])cc2[N+](=O)[O-])CC1,Potency,[1],7.42 µM (active)
same,activity,[7],-99.7%
same,"activity change, negative = inhibition",[8],-4.08%
Cc1c(Nc2ncccc2C(=O)O)cccc1C(F)(F)F,Potency,[2],inactive
CCN(CC)CCCCNc1ncc2cc(-c3c(Cl)cccc3Cl)c(NC(=O)NC(C)(C)C)nc2n1,Potency,[1],1.45 µM (active)
same,Potency,[2],3.65 µM (active)
same,activity,[7],-7.59% and -2.1%
same,"activity change, negative = inhibition",[8],0.993% and 9.36%
N#C/C(=C\c1ccc(O)c(O)c1)C(=O)NCCCc1ccccc1,Potency,[1],14.6 µM (active)
same,Potency,[3],15.7 µM (active)
same,Potency,[4],inactive
same,Potency,[5],inactive
COC(=O)C1=C(C)NC(C)=C(C(=O)OC)C1c1cccc(NC(=O)NCCCN2CCC(c3cccc(OC)c3)CC2)c1,Potency,[1],4.59 µM (active)
same,Potency,[2],4.59 µM (active)
same,activity,[7],-1.21% and -6.68%
same,"activity change, negative = inhibition",[8],0% and 10.5%
CC(C)OC(=O)c1cc(C(=O)OC(C)C)cc([N+](=O)[O-])c1,Potency,[1],inactive
same,Potency,[2],inactive
O=C(CCN1CCN(CCO)CC1)N1c2ccccc2Sc2ccc(C(F)(F)F)cc21,Potency,[1],inactive
same,Potency,[2],inactive
Cc1ccc(C(=O)c2ccc(CC(=O)O)n2C)cc1,Potency,[1],inactive
same,Potency,[2],inactive
CC1(C)[C@@H](O)CC[C@]2(C)[C@H]3C(=O)C=C4[C@@H]5C[C@@](C)(C(=O)O)CC[C@]5(C)CC[C@@]4(C)[C@]3(C)CC[C@@H]12,Potency,[1],inactive
same,Potency,[3],inactive
same,Potency,[4],inactive
same,Potency,[5],inactive
same,Potency,[6],3.93 µM (active) and 2.48 µM (active)
O=C(O)c1ccccc1Nc1cccc(C(F)(F)F)c1,Potency,[2],inactive
same,Potency,[3],inactive
same,Potency,[4],inactive
same,Potency,[5],inactive
O=C(CS)Nc1ccccc1,Potency,[1],inactive
same,Potency,[2],inactive
Cn1cc(C2=C(c3ccc(Cl)cc3Cl)C(=O)NC2=O)c2ccccc21,Potency,[1],6.51 µM (active)
same,Potency,[2],6.51 µM (active)
same,Potency,[3],inactive
same,Potency,[4],inactive
same,"activity change, negative = inhibition",[6],2.07% [at 12.7 µM] (inactive)
same,outcome,[9],inactive
